The supplement of paper PMC10849652
Targets with a hit are over-represented here; the source holds about 7,900 in all. About 0.6% of all pairs of compound and target were hits. Values without a mark were called inactive.

Legend:
Experiment in all cases: log2 fold change, soluble protein after heating vs DMSO (PISA); higher = thermal stabilisation; K562 cells, 10 uM, 30 min; active = over 0.2 and 3.5 SD of the protein, either way, in both replicates (recomputed)
[1] = compound: COC1=CC=C(C=C1)CN2C=CC3=C2C=C(C=C3)C(=O)NO
How it was run: (§1)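 Values are thermal stability changes relative to control samples and are taken from duplicates. They are stated as log2 fold changes. Before quantification by TMTpro 16plex LC-MS/MS with equalised channel sums, K562 cells at 2×10^6 cells/mL were treated with 10 μM compound for 30 min, heated in aliquots for 3 min across 48°C-58°C, pooled, extracted in PBS with 0.5% NP-40 at 4°C, and centrifuged at 21,000xg for 90 min to give the soluble supernatant.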

filanesib = compound: CON(C)C(=O)N1N=C(c2cc(F)ccc2F)S[C@@]1(CCCN)c1ccccc1 [filanesib]
How it was run: as §1

zotarolimus = compound: CO[C@H]1C[C@@H]2CC[C@@H](C)[C@@](O)(O2)C(=O)C(=O)N2CCCC[C@H]2C(=O)O[C@H]([C@H](C)C[C@@H]2CC[C@H](n3cnnn3)[C@H](OC)C2)CC(=O)[C@H](C)/C=C(\C)[C@@H](O)[C@@H](OC)C(=O)[C@H](C)C[C@H](C)/C=C/C=C/C=C/1C [zotarolimus]
How it was run: as §1

idasanutlin = compound: COc1cc(C(=O)O)ccc1NC(=O)[C@@H]1N[C@@H](CC(C)(C)C)[C@](C#N)(c2ccc(Cl)cc2F)[C@H]1c1cccc(Cl)c1F [idasanutlin]
How it was run: as §1

alisertib = compound: COc1cc(Nc2ncc3c(n2)-c2ccc(Cl)cc2C(c2c(F)cccc2OC)=NC3)ccc1C(=O)O [alisertib]
How it was run: as §1

[2] = compound: COc1cc2nc(-c3cc(F)ccc3O)nc(N[C@@H]3CNC[C@H]3C(C)(C)O)c2cc1OC
How it was run: as §1

gefitinib = compound: COc1cc2ncnc(Nc3ccc(F)c(Cl)c3)c2cc1OCCCN1CCOCC1 [gefitinib]
How it was run: as §1

[3] = compound: COc1cccc2cc(-c3nc([C@H]4CC[C@H](C(=O)O)CC4)n4ncnc(N)c34)[nH]c12
How it was run: as §1

lapatinib = compound: CS(=O)(=O)CCNCc1ccc(-c2ccc3ncnc(Nc4ccc(OCc5cccc(F)c5)c(Cl)c4)c3c2)o1 [lapatinib]
How it was run: as §1

pictilisib = compound: CS(=O)(=O)N1CCN(Cc2cc3nc(-c4cccc5[nH]ncc45)nc(N4CCOCC4)c3s2)CC1 [pictilisib]
How it was run: as §1

[4] = compound: CS(=O)(=O)c1ccc(-c2cnc(N)c(C(=O)Nc3ccccc3)n2)cc1
How it was run: as §1

crizotinib = compound: C[C@@H](Oc1cc(-c2cnn(C3CCNCC3)c2)cnc1N)c1c(Cl)ccc(F)c1Cl [crizotinib]
How it was run: as §1

[5] = compound: C[C@@H]1COCCN1C2=NC(=NC(=C2)C3(CC3)S(=O)(=O)C)C4=C5C=CNC5=CC=C4
How it was run: as §1

[6] = compound: C[C@H](C1=CC=C(C=C1)C(=O)NC2=C3C=CNC3=NC=C2)N
How it was run: as §1

duvelisib = compound: C[C@H](Nc1ncnc2nc[nH]c12)c1cc2cccc(Cl)c2c(=O)n1-c1ccccc1 [duvelisib]
How it was run: as §1

gandotinib = compound: Cc1cc(Nc2cc(CN3CCOCC3)c3nc(C)c(Cc4ccc(Cl)cc4F)n3n2)n[nH]1 [gandotinib]
How it was run: as §1

tozasertib = compound: Cc1cc(Nc2cc(N3CCN(C)CC3)nc(Sc3ccc(NC(=O)C4CC4)cc3)n2)n[nH]1 [tozasertib]
How it was run: as §1

[7] = compound: Cc1cc(SCc2sc(-c3ccc(C(F)(F)F)cc3)nc2C)ccc1OCC(=O)O
How it was run: as §1

doramapimod = compound: Cc1ccc(-n2nc(C(C)(C)C)cc2NC(=O)Nc2ccc(OCCN3CCOCC3)c3ccccc23)cc1 [doramapimod]
How it was run: as §1

ispinesib = compound: Cc1ccc(C(=O)N(CCCN)[C@@H](c2nc3cc(Cl)ccc3c(=O)n2Cc2ccccc2)C(C)C)cc1 [ispinesib]
How it was run: as §1

Sequence of UniProt Q92692 (Q92692 whole entry, looked up): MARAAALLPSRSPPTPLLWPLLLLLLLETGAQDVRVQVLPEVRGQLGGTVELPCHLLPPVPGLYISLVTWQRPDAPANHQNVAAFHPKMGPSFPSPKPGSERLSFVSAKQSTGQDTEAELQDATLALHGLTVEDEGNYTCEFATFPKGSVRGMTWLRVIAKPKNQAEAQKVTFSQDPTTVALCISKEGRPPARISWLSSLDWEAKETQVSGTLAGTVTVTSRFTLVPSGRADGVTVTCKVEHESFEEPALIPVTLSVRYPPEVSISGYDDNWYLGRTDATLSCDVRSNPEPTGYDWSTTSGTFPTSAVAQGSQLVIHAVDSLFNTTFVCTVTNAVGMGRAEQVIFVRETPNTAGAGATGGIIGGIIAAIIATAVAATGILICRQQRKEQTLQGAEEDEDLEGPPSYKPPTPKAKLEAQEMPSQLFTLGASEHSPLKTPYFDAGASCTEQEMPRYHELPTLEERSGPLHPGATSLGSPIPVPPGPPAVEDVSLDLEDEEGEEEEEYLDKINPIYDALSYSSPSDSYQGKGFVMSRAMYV
Sequence of UniProt O43847 (O43847 whole entry, looked up): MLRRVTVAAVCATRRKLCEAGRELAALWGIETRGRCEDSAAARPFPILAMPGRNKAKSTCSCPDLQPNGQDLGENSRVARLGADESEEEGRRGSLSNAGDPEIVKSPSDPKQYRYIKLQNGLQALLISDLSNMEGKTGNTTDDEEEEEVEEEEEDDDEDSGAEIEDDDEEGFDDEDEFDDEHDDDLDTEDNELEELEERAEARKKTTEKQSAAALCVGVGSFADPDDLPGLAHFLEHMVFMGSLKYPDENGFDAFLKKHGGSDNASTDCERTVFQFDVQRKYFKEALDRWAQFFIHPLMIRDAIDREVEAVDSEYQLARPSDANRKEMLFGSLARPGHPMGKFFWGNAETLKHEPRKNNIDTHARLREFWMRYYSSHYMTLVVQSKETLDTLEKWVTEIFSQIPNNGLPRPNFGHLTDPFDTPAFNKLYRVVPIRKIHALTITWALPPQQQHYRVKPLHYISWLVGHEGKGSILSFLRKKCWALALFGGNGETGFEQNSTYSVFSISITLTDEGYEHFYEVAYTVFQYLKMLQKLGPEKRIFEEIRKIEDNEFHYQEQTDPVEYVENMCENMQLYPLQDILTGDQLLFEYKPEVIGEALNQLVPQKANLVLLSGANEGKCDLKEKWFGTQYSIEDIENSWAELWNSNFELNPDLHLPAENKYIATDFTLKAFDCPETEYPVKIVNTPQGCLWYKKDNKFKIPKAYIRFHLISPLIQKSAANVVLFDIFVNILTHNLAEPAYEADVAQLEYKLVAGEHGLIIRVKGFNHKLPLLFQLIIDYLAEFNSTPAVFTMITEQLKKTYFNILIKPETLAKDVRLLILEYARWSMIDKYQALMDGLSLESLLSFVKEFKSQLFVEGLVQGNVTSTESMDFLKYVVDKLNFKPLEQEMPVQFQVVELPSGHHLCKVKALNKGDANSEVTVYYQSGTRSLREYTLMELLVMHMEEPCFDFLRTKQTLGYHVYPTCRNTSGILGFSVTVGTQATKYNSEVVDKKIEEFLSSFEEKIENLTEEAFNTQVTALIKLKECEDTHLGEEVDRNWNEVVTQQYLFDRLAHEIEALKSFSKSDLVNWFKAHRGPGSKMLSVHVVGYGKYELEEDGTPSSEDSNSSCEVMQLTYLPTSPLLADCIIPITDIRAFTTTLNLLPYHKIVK
Sequence of UniProt Q9Y314 (Q9Y314 whole entry, looked up): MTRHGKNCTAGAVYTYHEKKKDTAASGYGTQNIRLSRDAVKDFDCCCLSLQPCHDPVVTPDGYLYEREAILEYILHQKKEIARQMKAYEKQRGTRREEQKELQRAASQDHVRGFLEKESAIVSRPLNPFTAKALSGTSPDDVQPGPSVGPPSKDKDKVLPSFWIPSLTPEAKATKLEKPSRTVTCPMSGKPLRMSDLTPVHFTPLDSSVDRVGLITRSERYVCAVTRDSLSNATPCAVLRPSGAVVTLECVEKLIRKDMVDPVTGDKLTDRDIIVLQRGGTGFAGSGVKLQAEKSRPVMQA
Sequence of UniProt P19338 (P19338 whole entry, looked up): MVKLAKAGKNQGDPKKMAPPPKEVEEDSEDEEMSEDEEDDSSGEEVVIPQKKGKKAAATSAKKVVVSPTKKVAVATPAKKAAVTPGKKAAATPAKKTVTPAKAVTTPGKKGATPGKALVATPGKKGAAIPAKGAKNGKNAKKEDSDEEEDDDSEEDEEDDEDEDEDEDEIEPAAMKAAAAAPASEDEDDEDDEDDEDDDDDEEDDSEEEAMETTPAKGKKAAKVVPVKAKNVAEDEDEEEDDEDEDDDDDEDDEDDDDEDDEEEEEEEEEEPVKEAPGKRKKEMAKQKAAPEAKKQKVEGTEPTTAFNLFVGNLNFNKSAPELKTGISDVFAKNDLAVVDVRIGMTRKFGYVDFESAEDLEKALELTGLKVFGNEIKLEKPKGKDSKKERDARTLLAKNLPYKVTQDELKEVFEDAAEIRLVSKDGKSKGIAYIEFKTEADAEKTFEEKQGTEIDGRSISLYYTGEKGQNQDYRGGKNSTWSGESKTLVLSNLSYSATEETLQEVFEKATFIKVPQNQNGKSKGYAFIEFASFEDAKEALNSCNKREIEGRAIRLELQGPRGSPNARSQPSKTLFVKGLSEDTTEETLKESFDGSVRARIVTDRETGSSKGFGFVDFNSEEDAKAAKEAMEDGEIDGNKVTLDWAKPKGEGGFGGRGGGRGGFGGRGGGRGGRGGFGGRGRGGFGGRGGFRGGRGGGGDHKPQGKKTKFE
Sequence of UniProt Q9BW27 (Q9BW27 whole entry, looked up): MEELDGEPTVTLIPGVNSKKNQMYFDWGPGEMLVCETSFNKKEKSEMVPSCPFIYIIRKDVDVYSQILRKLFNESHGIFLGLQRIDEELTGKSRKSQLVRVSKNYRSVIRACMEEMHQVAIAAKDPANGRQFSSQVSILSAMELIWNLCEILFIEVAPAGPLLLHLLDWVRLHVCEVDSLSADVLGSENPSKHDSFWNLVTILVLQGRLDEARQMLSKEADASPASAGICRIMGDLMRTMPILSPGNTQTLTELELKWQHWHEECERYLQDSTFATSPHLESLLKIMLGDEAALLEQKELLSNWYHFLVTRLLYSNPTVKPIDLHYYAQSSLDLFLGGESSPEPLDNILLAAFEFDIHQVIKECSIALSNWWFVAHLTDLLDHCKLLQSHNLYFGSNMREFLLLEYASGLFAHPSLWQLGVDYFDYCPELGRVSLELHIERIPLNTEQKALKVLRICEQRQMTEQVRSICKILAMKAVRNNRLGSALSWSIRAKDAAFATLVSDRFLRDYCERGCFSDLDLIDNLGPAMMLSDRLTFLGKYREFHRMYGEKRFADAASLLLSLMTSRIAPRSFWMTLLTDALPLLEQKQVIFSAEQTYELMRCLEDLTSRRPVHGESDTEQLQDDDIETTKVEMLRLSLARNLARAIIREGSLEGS
Sequence of UniProt Q9HBL8 (Q9HBL8 whole entry, looked up): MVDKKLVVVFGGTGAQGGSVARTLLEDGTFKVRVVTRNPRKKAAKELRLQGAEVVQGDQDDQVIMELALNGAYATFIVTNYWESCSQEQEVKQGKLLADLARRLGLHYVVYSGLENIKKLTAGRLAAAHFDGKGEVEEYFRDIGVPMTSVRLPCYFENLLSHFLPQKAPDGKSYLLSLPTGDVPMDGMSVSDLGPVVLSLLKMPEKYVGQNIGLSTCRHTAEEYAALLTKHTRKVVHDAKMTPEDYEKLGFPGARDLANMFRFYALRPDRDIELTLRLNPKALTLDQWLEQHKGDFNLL
Sequence of UniProt Q12968 (Q12968 whole entry, looked up): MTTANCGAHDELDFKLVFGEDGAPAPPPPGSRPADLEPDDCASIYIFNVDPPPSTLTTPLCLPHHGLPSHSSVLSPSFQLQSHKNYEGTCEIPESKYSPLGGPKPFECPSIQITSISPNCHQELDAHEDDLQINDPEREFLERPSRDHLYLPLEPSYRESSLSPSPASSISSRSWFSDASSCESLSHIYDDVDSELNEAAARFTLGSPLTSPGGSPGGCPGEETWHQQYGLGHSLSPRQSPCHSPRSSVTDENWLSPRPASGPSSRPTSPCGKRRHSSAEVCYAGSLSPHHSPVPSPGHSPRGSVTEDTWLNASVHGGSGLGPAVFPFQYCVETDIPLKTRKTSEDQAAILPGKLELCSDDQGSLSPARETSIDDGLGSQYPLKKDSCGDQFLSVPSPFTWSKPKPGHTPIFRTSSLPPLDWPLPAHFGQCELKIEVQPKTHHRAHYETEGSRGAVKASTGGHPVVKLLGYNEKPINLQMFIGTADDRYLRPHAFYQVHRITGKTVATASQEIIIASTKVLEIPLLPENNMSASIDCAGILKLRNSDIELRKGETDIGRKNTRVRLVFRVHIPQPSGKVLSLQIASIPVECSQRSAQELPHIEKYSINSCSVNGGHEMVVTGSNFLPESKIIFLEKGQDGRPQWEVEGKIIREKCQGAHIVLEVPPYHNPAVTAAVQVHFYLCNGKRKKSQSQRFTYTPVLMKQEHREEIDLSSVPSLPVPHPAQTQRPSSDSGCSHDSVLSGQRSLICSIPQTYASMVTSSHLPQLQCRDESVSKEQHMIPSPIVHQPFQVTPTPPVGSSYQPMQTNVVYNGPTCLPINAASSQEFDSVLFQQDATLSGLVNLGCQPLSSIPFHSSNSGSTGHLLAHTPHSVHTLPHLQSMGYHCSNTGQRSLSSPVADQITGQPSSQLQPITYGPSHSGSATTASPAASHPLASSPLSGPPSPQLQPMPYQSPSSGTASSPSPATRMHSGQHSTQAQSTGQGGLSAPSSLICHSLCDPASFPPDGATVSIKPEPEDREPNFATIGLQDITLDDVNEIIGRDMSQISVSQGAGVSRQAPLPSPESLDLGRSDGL

Target | log2 fold change [1] | log2 fold change (filanesib) | log2 fold change (zotarolimus) | log2 fold change (idasanutlin) | log2 fold change (alisertib) | log2 fold change [2] | log2 fold change (gefitinib) | log2 fold change [3] | log2 fold change (lapatinib) | log2 fold change (pictilisib) | log2 fold change [4] | log2 fold change (crizotinib) | log2 fold change [5] | log2 fold change [6] | log2 fold change (duvelisib) | log2 fold change (gandotinib) | log2 fold change (tozasertib) | log2 fold change [7] | log2 fold change (doramapimod) | log2 fold change (ispinesib)
NAP1L1 (UniProt P55209) | -0.001 | 0.08 | 0.078 | 0.053 | -0.043 | 0.078 | -0.002 | -0.041 | -0.005 | 0.107 | 0.018 | -0.025 | -0.122 | -0.021 | 0.068 | -0.09 | 0.045 | -0.016 | 0.009 | 0.04
MRPS6 (UniProt P82932) | 0.204 | -0.019 | 0.038 | -0.275 (active) | 0.029 | 0.012 | -0.051 | -0.081 | 0.035 | -0.003 | -0.038 | -0.076 | 0.117 | 0.085 | -0.002 | -0.016 | 0.022 | 0.081 | 0.048 | -0.208
MRPS27 isoform 2 (UniProt Q92552) | 0.062 | 0.029 | 0.068 | -0.124 | -0.05 | -0.024 | 0.016 | -0.014 | 0.036 | -0.038 | -0.017 | -0.062 | 0.005 | 0.097 | 0.029 | 0.094 | 0.002 | 0.096 | 0.013 | -0.304 (active)
NFATC3 (UniProt Q12968) | 0.039 | 0.056 | -0.109 | -0.009 | 0.006 | -0.109 | 0.048 | -0.002 | 0.015 | 0.086 | -0.06 | -0.179 | 0.014 | -0.04 | -0.012 | -0.161 | -0.039 | 0.091 | 0.066 | 0.256
NMRAL1 (UniProt Q9HBL8) | 0.678 | -0.084 | 0.135 | -0.268 | -0.099 | 0.184 | 0.257 | 0.003 | -0.003 | 0.83 | 0.228 | 0.469 | 0.054 | 0.04 | 0.046 | -0.169 | -0.056 | -0.009 | 0.001 | -0.103
NRDC isoform 2 (UniProt O43847) | 0 | -0.038 | 0.005 | -0.026 | 0.013 | 0.076 | -0.022 | -0.001 | -0.019 | -0.029 | 0.034 | -0.065 | 0.054 | -0.034 | 0.008 | -0.029 | 0.02 | 0.089 | -0.036 | -0.022
NACC1 (UniProt Q96RE7) | 0.009 | -0.116 | 0.103 | 0.02 | 0.016 | -0.198 | 0.021 | 0.024 | -0.031 | -0.034 | 0 | 0.005 | 0.082 | -0.03 | 0.103 | -0.129 | 0.161 | 0.152 | -0.064 | -0.019
NOSIP (UniProt Q9Y314) | -0.069 | 0.143 | -0.018 | 0.029 | 0.166 | 0.174 | 0.156 | -0.053 | -0.046 | -0.067 | 0.108 | 0.329 | -0.08 | -0.03 | 0.118 | -0.118 | 0.191 | 0.257 | -0.113 | 0.133
NARS2 (UniProt Q96I59) | -0.213 | -0.196 | 0.027 | -0.072 | -0.046 | 0.007 | -0.039 | 0.09 | -0.031 | -0.037 | 0.038 | -0.099 | 0.125 | -0.061 | 0.037 | 0.02 | -0.051 | -0.028 | -0.009 | -0.401 (active)
OPA1 isoform 2 (UniProt O60313) | -0.01 | -0.118 | 0.035 | -0.105 | 0.002 | -0.249 (active) | -0.002 | 0.002 | 0.024 | -0.07 | 0.056 | -0.326 (active) | 0.048 | -0.003 | 0.034 | -0.063 | -0.075 | 0.054 | -0.031 | -0.337 (active)
NMD3 (UniProt Q96D46) | 0.004 | -0.221 | 0.008 | -0.095 | -0.034 | 0.108 | 0.007 | 0.016 | 0 | 0.089 | 0.094 | 0.003 | 0.122 | -0.179 | 0.064 | 0.007 | -0.007 | 0.03 | -0.013 | 0.139
NCL (UniProt P19338) | -0.091 | 0.454 | 0.026 | 0.274 | -0.16 | -0.099 | -0.022 | -0.217 | 0.159 | -0.085 | -0.136 | 0.12 | -0.59 | 0.428 | -0.162 | 0.315 | 0.064 | 0.075 | 0.254 | -0.19
NECTIN2 (UniProt Q92692) | -0.028 | 0.027 | -0.042 | -0.003 | -0.084 | 0.011 | 0.06 | 0.014 | -0.01 | 0.021 | 0.004 | 0.121 | 0.082 | -0.148 | 0.062 | -0.036 | -0.048 | -0.038 | 0.015 | 0.113
NUP85 (UniProt Q9BW27) | 0.01 | -0.009 | -0.022 | 0.016 | -0.061 | -0.038 | 0.025 | 0.043 | -0.042 | 0.049 | 0.022 | -0.007 | 0.049 | -0.088 | 0.033 | -0.107 | 0.048 | 0.026 | -0.021 | 0.015
MRPL50 (UniProt Q8N5N7) | -0.03 | 0.078 | 0.202 | -0.122 | -0.078 | -0.719 (active) | 0.004 | -0.022 | 0.42 | -0.067 | -0.031 | 0.133 | 0.045 | -0.045 | -0.016 | 0.04 | 0.042 | 0.104 | 0.092 | 0.199
NEMP1 (UniProt O14524) | -0.041 | -0.247 | -0.021 | 0.034 | -0.084 | -0.487 (active) | -0.021 | 0.006 | 0.001 | -0.02 | -0.058 | -0.121 | -0.035 | 0.011 | 0.013 | -0.1 | -0.004 | -0.014 | 0.032 | -0.354 (active)
